Source: PubChem (National Center for Advancing Translational Sciences (NCATS))
Only some compounds are listed: those with a hit (about 5.9% of all), similar ones and a draw of the others.
ATXN2 expr inh – ATXN2 expression inhibition. HEK-293 ATXN2-luciferase reporter, luminescence, 24 h. Potency, µM (doses to about 57 µM), for the others: at the top dose activity change, negative = inhibition, usual class: inhibitors. hit rate 0.72% among 360,000; note: % is set by controls: 0 for no effect and ±100 for the full control effect; nearly all actives have a fitted effect of over 55% in size
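ATXN2-luciferase reporter cells (luciferase flanked by upstream and downstream ATXN2 gene portions) were treated 24 h at 37 °C with compounds at up to 57 uM. SteadyGlo luminescence gave expression; GF-AFC fluorescence gave viability.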
TGFb inhibitor – inhibitors of TGF-b signaling; HepG2 CAGA-GFP TGF-b/SMAD3 reporter, GFP fluorescence, 18 h; TGF-beta stimulated, 500 pg/mL final; hit rate 1.2% among 410,000; Potency, µM (doses to about 46.1 µM), inactives show at the top dose activity, negative = inhibition, usual class: inhibitors; note: % is set by controls: 0 for no effect and ±100 for the full control effect; nearly all actives have a fitted effect of over 65% in size
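TGF-beta reporter screen: HEPG2 CAGA-GFP, 1% FBS, 500 pg/mL TGF-beta final, 18 h; per-cell GFP summed per well; curves fitted and categorized by class.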
KB-V1 MDR tox – KB-V1 MDR subline cytotoxicity. hit rate 3.4% among 400,000. KB-V1 MDR cells viability, CellTiter-Glo, 72 h. Potency, µM (titrated, usually from 46.1 µM), actives largely listed as cytotoxic; note: % is set by controls: 0 for no effect and ±100 for the full control effect; nearly all actives have a fitted effect of over 60% in size
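Compound-treated KB-V1 multidrug-resistant cells, 72 h, 37 degrees C; viability by CellTiter-Glo. Fitted qHTS curves give the values.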
KB-3-1 tox – KB-3-1 parental cell cytotoxicity. Potency, µM (doses to about 46.1 µM), most hits filed as cytotoxic. KB-3-1 viability, CellTiter-Glo ATP luminescence, 72 h. hit rate 1.4% among 400,000; note: % is set by controls: 0 for no effect and ±100 for the full control effect; nearly all actives have a fitted effect of over 60% in size
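Parental KB-3-1 viability, qHTS format: 72 h compound exposure, 37 °C; CellTiter-Glo; media-only wells and DMSO plates as controls; concentration-effect fits on corrected data.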
HepG2 viability – kills HepG2 cells in TGF-b inhibitor counter-screen; hit rate 0.76% among 410,000; HepG2 CAGA-GFP viability, ATP luminescence, 18 h; Potency, µM (titrated, usually from 46.1 µM), inactives show at the highest dose activity change, negative = cytotoxicity, actives largely listed as cytotoxic; AID 588856
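HepG2 CAGA-GFP cells (1000/well, DMEM with 1% FBS) received compound, then TGF-beta at 500 pg/mL final, and were incubated 18 hours at 37 degrees C. Viability was read by CellTiter-Glo luminescence. Media-only wells were set as complete cell-killing and DMSO as no toxicity.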
ATXN viability – cell viability loss in ATXN counter-screen. Potency, µM (series often up to 56.7 µM), hits mostly cytotoxic. S2 cells (HEK-293 line with an ATXN2-luciferase reporter) viability, CellTiter-Fluor protease fluorescence, 24 h. hit rate 0.49% among 400,000; note: nearly all actives have a fitted effect of over 40% in size
Active calls of the source: *; i = inactive; ? = inconclusive; . = not tested or not shown. Calls come from the whole dose curve; as a rule, active = well fitted curve in the direction sought with a large enough effect; inconclusive = small, poorly fitted or top-dose-only effect, or another doubt; inactive = no such curve, though single readings can be large; an effect the other way counts as inactive or inconclusive. Potency is the fitted concentration of half-maximal effect.

SMILES	ATXN2 expr inh	TGFb inhibitor	KB-V1 MDR tox	KB-3-1 tox	HepG2 viability	ATXN viability
O=C(Nc1cc(Cl)cc(Cl)c1)c1cc(S(=O)(=O)NC2CCCC2)ccc1F	?	?	?	?	-90%	?
O=C(Cc1cccs1)N(Cc1cccs1)C1(C(=O)NC2CCCC2)CCCCC1	-29%	0%	8.2µM*	?	-17%	i
COC(=O)c1cc(=O)n(Cc2ccco2)c(=Nc2ccc(F)c(Cl)c2)s1	28µM*	13µM*	?	18µM*	-98%	.
CC(N)c1csc(NC(=O)Nc2cccc(C(F)(F)F)c2)n1 (stereo not given)	?	?	i	i	20µM*	?
CCn1cc2nc(SCC(=O)Nc3ccc(OC)cc3OC)n(Cc3ccc(Cl)cc3)c(=O)c2n1	-8%	9%	i	i	-25%	i
CN(C)CC(C)(C)CNC(=O)c1cnn(-c2nccc(-c3ccc4c(c3)OCO4)n2)c1-c1ccco1	.	.	.	.	.	i
CC1CCCCC1NC(=O)/C(C#N)=C/c1ccc2c(c1)OCCO2 (stereo not given)	12%	?	?	18µM*	-11%	i
CCOc1ccccc1N1CCN(C(=O)C2c3ccccc3Oc3ccccc32)CC1	-22%	?	15µM*	13µM*	3%	i
Cc1cc(C)cc(NC(=O)CCn2c(=O)c3cccn3c3ccccc32)c1	.	-29%	?	9.2µM*	-70%	i
COc1cccc(/C=c2/[nH]c(=O)/c(=C\c3cccc(OC)c3OC)[nH]c2=O)c1OC	.	7%	i	i	-3%	.
CC(=O)C(Sc1nc(-c2ccccc2Cl)nc2c1c(=O)n(C)c(=O)n2C)C(=O)N(C)C (stereo not given)	-15%	?	i	i	-1%	?
O=C(Cn1c(=O)c(C(F)(F)F)nc2ccccc21)Nc1cccc(Br)c1	7%	?	i	i	-3%	i
Cc1cccc(-n2c(SCC(=O)NCc3ccco3)nc3ccccc3c2=O)c1	-9%	15%	10µM*	i	-32%	i
COc1ccc(NC(=O)c2sc(=O)n(Cc3cccc(C(F)(F)F)c3)c2C)cc1OC	-40%	?	?	8.2µM*	1%	?
CCCC1S/C(=N/N=C/c2ccc(C)cc2)N(Cc2ccc(OC)cc2)C1=O (stereo not given)	-10%	-4%	13µM*	?	7%	i
O=C(CN1CCN(Cc2ccccc2)CC1)N/N=C/c1ccccc1F	-8%	27%	i	i	0%	i
Cc1ccc2c(c1)c1c3n2CCN(C(=O)CN2CCN(C)CC2)C3CCC1 (stereo not given)	-7%	?	21µM*	?	-93%	i
COc1ccc(C(=O)c2ccc(N(C)C)cc2)c(OC)c1	16%	-1%	?	5.6µM*	3%	i
Cc1ccc(NC(=O)c2cnn(-c3ccccc3)c2NC(=O)c2ccco2)cc1C	29%	-2%	i	i	13µM*	i
Cc1c(Cl)cccc1NC(=O)CSc1nc(=O)n(Cc2ccco2)c2c1CCC2	-36%	?	?	i	-13%	i
Fc1ccccc1C1c2cccn2CCN1C(=S)Nc1ccc(Br)cc1 (stereo not given)	?	22µM*	i	?	-5%	i
CCCCc1ccc(-n2nc3ccc(NC(=O)c4cc5ccccc5o4)cc3n2)cc1	?	?	i	i	-98%	22µM*
CCN(CC)C(=O)[C@H]1C[C@H](CC(=O)NCc2ccc(OC)c(OC)c2)C(=O)N2CCc3c([nH]c4cc(-c5ccco5)ccc34)[C@]12C	?	13µM*	i	i	-57%	?
COc1ccc(CNC(=O)CSc2nnnn2Cc2ccccc2)cc1	-13%	8%	?	16µM*	-14%	i
COc1ccc(C(=O)N=c2sc3c(C)ccc(OC)c3n2C)cc1OC	.	-6%	18µM*	?	-9%	i
SMILES	ATXN2 expr inh	TGFb inhibitor	KB-V1 MDR tox	KB-3-1 tox	HepG2 viability	ATXN viability
Cc1sc2ncn(CC(=O)NCC(=O)N(C)Cc3ccccc3)c(=O)c2c1C	-1%	-3%	i	i	7%	i
Cc1cc(N2CCN(C(C(=O)NC3CCCC3)c3ccc(-c4ccccc4)cc3)CC2)c2ccccc2n1 (stereo not given)	.	.	21µM*	?	.	.
COc1ccc(-c2ccc(C(=O)Nc3ccc4c(c3)OCO4)c3occc23)c(C)c1	14%	-6%	i	i	-42%	i
Cc1cc(C(=O)CSc2nncs2)c(C)n1-c1ccc2c(c1)OCO2	26%	-21%	16µM*	i	-22%	i
Cc1ccsc1/C=N\NC(=O)c1n[nH]c2c1CCC2	?	4%	4.6µM*	3.3µM*	-38%	i
COc1cc(C(=O)N2CCN(Cc3ccccc3C(F)(F)F)CC2)cc(OC)c1OC	-11%	?	15µM*	i	-12%	i
CCN(CC(=O)Nc1ccccc1OC)C(=O)COc1ccc(C#N)cc1	-8%	14%	i	i	-46%	i
Cc1ccc(NC(=O)COc2ccc(/C=C3/SC(=Nc4ccccc4)N(Cc4cccnc4)C3=O)cc2)cc1	14µM*	-5%	16µM*	?	2%	?
COc1ccc(/C(N)=N/OC(=O)Cc2ccc(OC)c(OC)c2)cc1	-12%	1%	8.2µM*	?	-11%	i
O=C1/C(=C\c2ccc(Cl)c(Cl)c2)CN(C(=O)CCN2CCOCC2)C/C1=C/c1ccc(Cl)c(Cl)c1	6.7µM*	2.8µM*	?	3.7µM*	16µM*	6.7µM*
CCCOc1ccc(/C=C/C(=O)Nc2ccc([N+](=O)[O-])cc2)cc1	?	0%	26µM*	7.3µM*	-10%	?
COCC1CCCN(Cc2ccc3c(c2)CN(C(=O)c2cnn(C(C)C)c2)CCO3)C1 (stereo not given)	.	.	.	.	.	i
O=C(Nc1ccc2c(c1)OCO2)c1cc(C2CCCCN2S(=O)(=O)c2cccs2)on1 (stereo not given)	3%	28%	i	i	-22%	?
Cc1ccc(CN2CCN(C3CCNCC3)C(=O)C2=O)cc1	-6%	-1%	i	i	-7%	i
CC(NC(=O)c1ccco1)c1nnc2n1CCN(Cc1ccc(Cl)cc1)CC2 (stereo not given)	.	.	.	.	.	i
COc1ccc(NC(=O)c2ccccc2)c([N+](=O)[O-])c1	39%	-6%	?	i	-9%	i
CCOc1ccccc1NC(=O)CCc1c(C)nc2c3cccnc3nn2c1C	.	-6%	i	i	-18%	.
COc1cccc(NC(=O)Cn2c(=O)n(-c3cccc(OC)c3)c(=O)c3c4c(sc32)CCCC4)c1	0%	-5%	i	i	8%	?
O=C(Nc1cccc(-c2cccc(F)c2)c1)C1CCN(Cc2ccco2)CC1	-24%	?	i	i	-60%	i
